Experimental data published in PubChem BioAssay AID1508601 (ICCB-Longwood Screening Facility, Harvard Medical School, 2020).
The campaign covered roughly 5,700 compounds. About 85 (1%) were called active. The sample holds actives, similar compounds and a random draw of the others, so the mix is not that of the screen. Cut-off read from the data, not from the text of the source: active = p53-positive nuclei above about 36% (passing the limit was not always enough); inactive = the rest.

Tests used:
[1] = p53 stabilisation in HPV-positive human cells, imaging, p53-positive nuclei imaging, 24 h, 48 h (AID 1508601); details: 24/48 h
[2] = molecular target: Cellular tumor antigen p53 (Homo sapiens) (UniProt P04637); test: as above; details: 24/48 h, stronger effect = higher value
Cellular tumor antigen p53 (Homo sapiens), sequence (P04637 whole entry, looked up): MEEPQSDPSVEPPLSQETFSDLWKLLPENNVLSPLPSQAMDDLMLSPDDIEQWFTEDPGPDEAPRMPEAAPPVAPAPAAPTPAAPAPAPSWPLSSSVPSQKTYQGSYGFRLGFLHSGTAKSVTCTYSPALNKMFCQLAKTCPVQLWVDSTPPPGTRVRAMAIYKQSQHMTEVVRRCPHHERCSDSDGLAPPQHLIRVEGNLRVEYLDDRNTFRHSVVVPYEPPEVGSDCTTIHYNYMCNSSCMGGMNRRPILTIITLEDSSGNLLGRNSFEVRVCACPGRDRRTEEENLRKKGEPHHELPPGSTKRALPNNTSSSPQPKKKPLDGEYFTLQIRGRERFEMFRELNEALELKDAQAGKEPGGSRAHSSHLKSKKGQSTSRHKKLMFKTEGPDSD

[3] = measured here: cell number at 24 h, Library stock concentration: 80 uM
[4] = measured here: cell number at 24 h, Library stock concentration: 400 uM
[5] = measured here: cell number at 24 h, Library stock concentration: 2 mM
[6] = measured here: cell number at 24 h, Library stock concentration: 10 mM
[7] = measured here: cell number at 48 h, Library stock concentration: 80 uM
[8] = measured here: cell number at 48 h, Library stock concentration: 400 uM
[9] = measured here: cell number at 48 h, Library stock concentration: 2 mM
[10] = measured here: cell number at 48 h, Library stock concentration: 10 mM
[11] = Library stock concentration: 80 uM
[12] = Library stock concentration: 400 uM
[13] = Library stock concentration: 2 mM
[14] = Library stock concentration: 10 mM
[15] = measured here: p53 positive nuclei at 24 h, Library stock concentration: 80 uM
[16] = measured here: p53 positive nuclei at 24 h, Library stock concentration: 400 uM
[17] = measured here: p53 positive nuclei at 24 h, Library stock concentration: 2 mM
[18] = measured here: p53 positive nuclei at 24 h, Library stock concentration: 10 mM
[19] = measured here: cell number at 24 h, Library stock concentration: 3.33 mM
[20] = measured here: cell number at 48 h, Library stock concentration: 3.33 mM
[21] = Library stock concentration: 3.33 mM
[22] = measured here: p53 positive nuclei at 24 h, Library stock concentration: 3.33 mM
[23] = measured here: cell number at 24 h, concentration not given here
[24] = measured here: cell number at 48 h, concentration not given here
[25] = measured here: p53 positive nuclei at 24 h, concentration not given here

## COc1ccc2nc3ccc(OC)cc3c(SCCCN)c2c1
[1]; [3]
  nuclei count, normalised: 111%
[1]; [4]
  nuclei count, normalised: 114%
[1]; [5]
  nuclei count, normalised: 103%
[1]; [6]
  nuclei count, normalised: 81.6%
[1]; [7]
  nuclei count, normalised: 119%
[1]; [8]
  nuclei count, normalised: 115%
[1]; [9]
  nuclei count, normalised: 109%
[1]; [10]
  nuclei count, normalised: 90.5%
[2]; [11]
  p53-positive nuclei, normalised: -0.0602% (inactive)
[2]; [12]
  p53-positive nuclei, normalised: -0.0191% (inactive)
[2]; [13]
  p53-positive nuclei, normalised: -0.0521% (inactive)
[2]; [14]
  p53-positive nuclei, normalised: 0.61% (inactive)
[2]; [15]
  p53-positive nuclei, normalised: -0.00591%
[2]; [16]
  p53-positive nuclei, normalised: -0.136%
[2]; [17]
  p53-positive nuclei, normalised: 0.00172%
[2]; [18]
  p53-positive nuclei, normalised: 0.819%

## CC(=O)Nc1ccc(C(=O)Nc2ccccc2N)cc1
[1]; [19]
  nuclei count, normalised: 92.6%
[1]; [20]
  nuclei count, normalised: 89.8%
[2]; [21]
  p53-positive nuclei, normalised: 0.127% (inactive)
[2]; [22]
  p53-positive nuclei, normalised: -0.311%

## CC(C)[C@H](C(=O)Nc1ccc(C(=O)NO)cc1)c1ccccc1
[1]; [23]
  nuclei count, normalised: 80%
[1]; [24]
  nuclei count, normalised: 65.6%
[2]; concentration not given here
  p53-positive nuclei, normalised: 9.18% (inactive)
[2]; [25]
  p53-positive nuclei, normalised: 17.4%

## CC(C)C(C(=O)Nc1ccc(C(=O)NO)cc1)c1ccccc1 (stereo not given)
[1]; [19]
  nuclei count, normalised: 45.5%
[1]; [20]
  nuclei count, normalised: 32%
[2]; [21]
  p53-positive nuclei, normalised: 48.1% (active)
[2]; [22]
  p53-positive nuclei, normalised: 50.4%

## COc1ccc(F)cc1-c1cnn(CC(=O)Nc2cc(C)nn2C)c1
[1]; [23]
  nuclei count, normalised: 95.8%
[1]; [24]
  nuclei count, normalised: 92.9%
[2]; concentration not given here
  p53-positive nuclei, normalised: 0.158% (inactive)
[2]; [25]
  p53-positive nuclei, normalised: -0.0647%

## CCCCC/C=C/C/C=C/CCCCCCCC(=O)O
[1]; [23]
  nuclei count, normalised: 108%
[1]; [24]
  nuclei count, normalised: 108%
[2]; concentration not given here
  p53-positive nuclei, normalised: -0.00219% (inactive)
[2]; [25]
  p53-positive nuclei, normalised: -0.0851%

## Cc1cc(OCc2nnc(SC3CCCC3)n2-c2cccnc2)ccc1-c1ccc(S(C)(=O)=O)cc1
[1]; measured here: cell number at 24 h, Library stock concentration: 46 uM
  nuclei count, normalised: 107%
[1]; measured here: cell number at 24 h, Library stock concentration: 278 uM
  nuclei count, normalised: 112%
[1]; measured here: cell number at 24 h, Library stock concentration: 1.67 mM
  nuclei count, normalised: 74.2%
[1]; [19]
  nuclei count, normalised: 78.3%
[1]; [6]
  nuclei count, normalised: 53.9%
[1]; measured here: cell number at 48 h, Library stock concentration: 46 uM
  nuclei count, normalised: 114%
[1]; measured here: cell number at 48 h, Library stock concentration: 278 uM
  nuclei count, normalised: 110%
[1]; measured here: cell number at 48 h, Library stock concentration: 1.67 mM
  nuclei count, normalised: 69.2%
[1]; [20]
  nuclei count, normalised: 66.8%
[1]; [10]
  nuclei count, normalised: 36.2%
[2]; Library stock concentration: 46 uM
  p53-positive nuclei, normalised: -0.268% (inactive)
[2]; Library stock concentration: 278 uM
  p53-positive nuclei, normalised: -0.012% (inactive)
[2]; Library stock concentration: 1.67 mM
  p53-positive nuclei, normalised: 2.41% (inactive)
[2]; [21]
  p53-positive nuclei, normalised: 3.08% (inactive)
[2]; [14]
  p53-positive nuclei, normalised: 57.1% (active)
[2]; measured here: p53 positive nuclei at 24 h, Library stock concentration: 46 uM
  p53-positive nuclei, normalised: -0.152%
[2]; measured here: p53 positive nuclei at 24 h, Library stock concentration: 278 uM
  p53-positive nuclei, normalised: -0.153%
[2]; measured here: p53 positive nuclei at 24 h, Library stock concentration: 1.67 mM
  p53-positive nuclei, normalised: 1.05%
[2]; [22]
  p53-positive nuclei, normalised: 0.345%
[2]; [18]
  p53-positive nuclei, normalised: 46.4%

## CC(NC(=O)c1cc(Cl)ccc1Oc1ccc(F)cc1)c1ccc(C(=O)O)cc1 (stereo not given)
[1]; [3]
  nuclei count, normalised: 115%
[1]; [4]
  nuclei count, normalised: 119%
[1]; [5]
  nuclei count, normalised: 117%
[1]; [6]
  nuclei count, normalised: 107%
[1]; [7]
  nuclei count, normalised: 117%
[1]; [8]
  nuclei count, normalised: 115%
[1]; [9]
  nuclei count, normalised: 114%
[1]; [10]
  nuclei count, normalised: 108%
[2]; [11]
  p53-positive nuclei, normalised: 0.0152% (inactive)
[2]; [12]
  p53-positive nuclei, normalised: -0.136% (inactive)
[2]; [13]
  p53-positive nuclei, normalised: -0.0948% (inactive)
[2]; [14]
  p53-positive nuclei, normalised: -0.00827% (inactive)
[2]; [15]
  p53-positive nuclei, normalised: -0.00172%
[2]; [16]
  p53-positive nuclei, normalised: -0.0227%
[2]; [17]
  p53-positive nuclei, normalised: -0.0802%
[2]; [18]
  p53-positive nuclei, normalised: -0.136%

## O=C1OC[C@@H](Cc2cccc(O)c2)[C@@H]1Cc1cccc(O)c1
[1]; [23]
  nuclei count, normalised: 111%
[1]; [24]
  nuclei count, normalised: 114%
[2]; concentration not given here
  p53-positive nuclei, normalised: -0.147% (inactive)
[2]; [25]
  p53-positive nuclei, normalised: -0.118%

## COC1C[C@H]2CCC(C)[C@@](O)(O2)C(=O)C(=O)N2CCCC[C@H]2C(=O)OC(C(C)CC2CCC(OP(C)(C)=O)C(OC)C2)CC(=O)C(C)C=C(C)C(O)C(OC)C(=O)C(C)CC(C)C=CC=CC=C1C (stereo not given in full)
[1]; [19]
  nuclei count, normalised: 108%
[1]; [20]
  nuclei count, normalised: 105%
[2]; [21]
  p53-positive nuclei, normalised: -0.656% (inactive)
[2]; [22]
  p53-positive nuclei, normalised: -0.202%
